# From the supplement of paper PMC10037445
# In all, about 2,900 compounds were measured (“IRF Lucia reporter activity, fold change vs agonist alone”: median about 0.9, highest 2% from about 2.8 on). The sample as a whole holds a higher share of the highest values than the screen did.
# Assays:
# RAW-Dual [1] = experiment: IRF Lucia reporter activity, fold change vs agonist alone; cytotoxicity flag (confluency mask): cytotoxic (confluency <70% of control); higher = enhanced IRF activity
# In short: (§1)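 RAW-Dual macrophages were seeded in DMEM at 50,000 cells/well in 384-well plates, given 50 nL of library stock by pin tool, and given a PRR agonist 1 h later. Plates were held at 37 °C, 5% CO2 for 20 hours, after which supernatant was read for IRF by QuantiLuc luminescence and for NF-κB by QuantiBlue absorbance at 620 nm. Reporter activity is expressed as fold change over wells that received agonist alone. A well was called cytotoxic when IncuCyte confluency fell below 70% of agonist controls in both mask sets.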
# RAW-Dual [2] = experiment: IRF Lucia reporter activity, fold change vs agonist alone; higher = enhanced IRF activity; details: agonist: MPLA (TLR4) […]
# In short: as §1
# RAW-Dual [3] = experiment: IRF Lucia reporter activity, fold change vs agonist alone; cytotoxicity flag (confluency mask): not cytotoxic; higher = enhanced IRF activity
# In short: as §1
# [4] = agonist: 3'3'-cGAMP (STING) 10 ug/mL
# [5] = library stock concentration (final ~1000-fold dilution): 10 mM, cytotoxicity flag (confluency mask): not cytotoxic
structure (smiles),measurement,setting,value
COc1cc2c(cc1O)CCC1C2CCC2(C)C(O)CCC12 (centres undefined) (library stock concentration (final ~1000-fold dilution): 10 mM),IRF Lucia reporter activity,RAW-Dual [1]; [4],0.205
same,IRF Lucia reporter activity,RAW-Dual [1]; agonist: LPS (TLR4) 0.1 ug/mL,1.03
COc1cc2c(cc1O)CCC1C2CCC2(C)C(O)CCC12 (centres undefined),IRF Lucia reporter activity,"RAW-Dual [2]; library stock concentration (final ~1000-fold dilution): 10 mM, cytotoxicity flag (confluency mask): cytotoxic (confluency <70% of control)",1.31
Cc1cc(C(=O)NOCCO)c(Nc2ccc(I)cc2F)n(C)c1=O,IRF Lucia reporter activity,RAW-Dual [2]; [5],2.81
O=C(NOCC(O)CO)c1cc(Br)c(F)c(F)c1Nc1ccc(I)cc1F (centres undefined) (library stock concentration (final ~1000-fold dilution): 10 mM),IRF Lucia reporter activity,RAW-Dual [3]; [4],0.713
same,IRF Lucia reporter activity,RAW-Dual [3]; agonist: LPS (TLR4) 0.1 ug/mL,2.11
O=C(NOCCO)c1ccc2cncn2c1Nc1ccc(I)cc1F,IRF Lucia reporter activity,RAW-Dual [2]; [5],3.27
Cn1c(=O)c(F)c(Nc2ccc(I)cc2F)c2c(=O)n(CC(O)CO)cnc21 (centres undefined),IRF Lucia reporter activity,RAW-Dual [2]; [5],1.23
O=C(NOCC1CC1)c1ccc(F)c(F)c1Nc1ccc(I)cc1Cl,IRF Lucia reporter activity,RAW-Dual [2]; [5],2.05
O=C(NOCC1CC1)c1ccc(F)c(F)c1Nc1ccc(I)cc1Cl (library stock concentration (final ~1000-fold dilution): 10 mM),IRF Lucia reporter activity,RAW-Dual [3]; [4],0.525
same,IRF Lucia reporter activity,RAW-Dual [3]; agonist: LPS (TLR4) 0.1 ug/mL,2.5
O=C(NOCC(O)CO)c1ccc(F)c(F)c1Nc1ccc(I)cc1F (centres undefined) (library stock concentration (final ~1000-fold dilution): 10 mM),IRF Lucia reporter activity,RAW-Dual [3]; [4],0.903
same,IRF Lucia reporter activity,RAW-Dual [3]; agonist: LPS (TLR4) 0.1 ug/mL,3.61
Cc1cc(C(=O)NOCCO)c(Nc2ccc(I)cc2F)n(C)c1=O (library stock concentration (final ~1000-fold dilution): 10 mM),IRF Lucia reporter activity,RAW-Dual [3]; [4],0.824
same,IRF Lucia reporter activity,RAW-Dual [3]; agonist: LPS (TLR4) 0.1 ug/mL,2.13
Cn1c(=O)c(F)c(Nc2ccc(I)cc2F)c2c(=O)n(CC(O)CO)cnc21 (centres undefined) (library stock concentration (final ~1000-fold dilution): 10 mM),IRF Lucia reporter activity,RAW-Dual [3]; [4],0.517
same,IRF Lucia reporter activity,RAW-Dual [3]; agonist: LPS (TLR4) 0.1 ug/mL,0.819
O=C(NOCC(O)CO)c1ccc(F)c(F)c1Nc1ccc(I)cc1F (centres undefined),IRF Lucia reporter activity,RAW-Dual [2]; [5],3.52
O=C(NOCC(O)CO)c1cc(Br)c(F)c(F)c1Nc1ccc(I)cc1F (centres undefined),IRF Lucia reporter activity,RAW-Dual [2]; [5],2.39
O=C(NOCCO)c1ccc2cncn2c1Nc1ccc(I)cc1F (library stock concentration (final ~1000-fold dilution): 10 mM),IRF Lucia reporter activity,RAW-Dual [3]; [4],0.814
same,IRF Lucia reporter activity,RAW-Dual [3]; agonist: LPS (TLR4) 0.1 ug/mL,3.65
Br.Br.Br.Br.Br.Br.c1ccc(CNCc2ccc(CN3CCCNCCNCCCNCC3)cc2)nc1 (library stock concentration (final ~1000-fold dilution): 10 mM water),IRF Lucia reporter activity,RAW-Dual [3]; [4],1.07
same,IRF Lucia reporter activity,RAW-Dual [3]; agonist: LPS (TLR4) 0.1 ug/mL,0.886
Br.Br.Br.Br.Br.Br.c1ccc(CNCc2ccc(CN3CCCNCCNCCCNCC3)cc2)nc1,IRF Lucia reporter activity,"RAW-Dual [2]; library stock concentration (final ~1000-fold dilution): 10 mM water, cytotoxicity flag (confluency mask): not cytotoxic",1.35
COc1cc2ccc(=O)oc2c(OC)c1O (library stock concentration (final ~1000-fold dilution): .1 mM),IRF Lucia reporter activity,RAW-Dual [3]; [4],1.07
same,IRF Lucia reporter activity,RAW-Dual [3]; agonist: LPS (TLR4) 0.1 ug/mL,0.255
NC1=NC2(c3cc(NC(=O)c4ccc(F)cn4)ccc3F)COCC2CS1 (centres undefined) (library stock concentration (final ~1000-fold dilution): 10 mM),IRF Lucia reporter activity,RAW-Dual [3]; [4],1.08
same,IRF Lucia reporter activity,RAW-Dual [3]; agonist: LPS (TLR4) 0.1 ug/mL,0.998
NC1=NC2(c3cc(NC(=O)c4ccc(F)cn4)ccc3F)COCC2CS1 (centres undefined),IRF Lucia reporter activity,RAW-Dual [2]; [5],1.04
Cn1cc(-c2cc3c(-c4ccc(CNC(=O)c5noc(C(C)(C)C)n5)c(F)c4)ncnc3[nH]2)cn1 (library stock concentration (final ~1000-fold dilution): 10 mM),IRF Lucia reporter activity,RAW-Dual [3]; [4],0.039
same,IRF Lucia reporter activity,RAW-Dual [3]; agonist: LPS (TLR4) 0.1 ug/mL,0.396
Cc1nnc(SCC2=C(C(=O)O)N3C(=O)C(NC(=O)Cn4cnnn4)C3SC2)s1 (centres undefined),IRF Lucia reporter activity,RAW-Dual [2]; [5],1.07
Cc1nnc(SCC2=C(C(=O)O)N3C(=O)C(NC(=O)Cn4cnnn4)C3SC2)s1 (centres undefined) (library stock concentration (final ~1000-fold dilution): 10 mM),IRF Lucia reporter activity,RAW-Dual [3]; [4],1.08
same,IRF Lucia reporter activity,RAW-Dual [3]; agonist: LPS (TLR4) 0.1 ug/mL,1.26
Cc1ccsc1C(=CCCN1CCCC(C(=O)O)C1)c1sccc1C (centres undefined),IRF Lucia reporter activity,RAW-Dual [2]; [5],1
Cc1ccsc1C(=CCCN1CCCC(C(=O)O)C1)c1sccc1C (centres undefined) (library stock concentration (final ~1000-fold dilution): 10 mM),IRF Lucia reporter activity,RAW-Dual [3]; [4],0.964
same,IRF Lucia reporter activity,RAW-Dual [3]; agonist: LPS (TLR4) 0.1 ug/mL,1.29
COC1CC2CCC(C)C(O)(O2)C(=O)C(=O)N2CCCCC2C(=O)OC(C(C)CC2CCC(n3cnnn3)C(OC)C2)CC(=O)C(C)C=C(C)C(O)C(OC)C(=O)C(C)CC(C)C=CC=CC=C1C (centres undefined),IRF Lucia reporter activity,RAW-Dual [2]; [5],0.832
COC1CC2CCC(C)C(O)(O2)C(=O)C(=O)N2CCCCC2C(=O)OC(C(C)CC2CCC(OCCO)C(OC)C2)CC(=O)C(C)C=C(C)C(O)C(OC)C(=O)C(C)CC(C)C=CC=CC=C1C (centres undefined),IRF Lucia reporter activity,RAW-Dual [2]; [5],3.06
